# Experimental data: PubChem BioAssay (NCI)
# About 79,000 compounds went through this panel and 15% of them were active in at least one assay; those are over-represented in the sample as a whole. Unmarked numbers belong to inactive results. Active and inactive are the calls of the source. No stated cut-off is given here; in the data, active means growth inhibition above about 70%; inactive means the rest.
# What was measured:
# [1] = NCI Yeast Anticancer Drug Screen. Data for the rad52 strain (AID 147);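 further: 0% = growth of vehicle-treated control cultures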; conditions: S. cerevisiae rad52 mutant growth inhibition, hits give high values
# Summary of the method: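 Compounds are applied to a genetically defined yeast strain lacking normal DNA damage repair, and inhibition of growth is expressed relative to cultures given vehicle only.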
# [2] = NCI Yeast Anticancer Drug Screen. Data for the wt1 strain (AID 149);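 further: 0% = growth of vehicle-treated wt1 cultures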; conditions: S. cerevisiae wt1 strain (SPY 50644) growth inhibition, hits give high values
# Summary of the method: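 Vehicle-normalised growth inhibition; strain wt1; compound exposure.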
# [3] = NCI Yeast Anticancer Drug Screen. Data for the rad50EPP+ strain (AID 151);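 further: 0% = growth of vehicle-treated control cultures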; conditions: S. cerevisiae rad50 mutant strain, hits give high values
# Summary of the method: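 Compounds were applied to the rad50EPP+ yeast strain, which bears a defined DNA repair alteration, and growth inhibition was determined relative to vehicle-treated cultures.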
# [4] = NCI Yeast Anticancer Drug Screen. Data for the mgt1 strain (AID 153); conditions: S. cerevisiae mgt1 mutant growth inhibition, hits give high values
# Summary of the method: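 Strain: mgt1 yeast, one of a set carrying defined DNA damage repair or cell cycle control alterations. Compound-treated growth compared with vehicle.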
# [5] = NCI Yeast Anticancer Drug Screen. Data for the rad50 strain (AID 155);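 further: 0% = growth of vehicle-only cultures of the same strain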; conditions: S. cerevisiae rad50 strain growth inhibition, hits give high values
# Summary of the method: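 A DNA repair-deficient yeast mutant serves as the test organism; compound-induced growth inhibition is calculated against vehicle-treated cells.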
# [6] = NCI Yeast Anticancer Drug Screen. Data for the mec2-1 strain (AID 157); conditions: S. cerevisiae mec2-1 strain, hits give high values
# Summary of the method: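 Strain: mec2-1 (DNA repair/cell cycle alteration). Compound exposure, then growth measured; inhibition expressed relative to vehicle.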
# [7] = NCI Yeast Anticancer Drug Screen. Data for the rad14 strain (AID 159);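 further: 0% = growth of vehicle-treated control cultures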; conditions: S. cerevisiae rad14 strain growth inhibition, hits give high values
# Summary of the method: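 Vehicle-treated cultures served as the baseline for growth inhibition of a DNA repair-mutant yeast strain exposed to each compound.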
# [8] = NCI Yeast Anticancer Drug Screen. Data for the sgs1 mgt1 strain (AID 161);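 further: 0% = growth of cultures given vehicle only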; conditions: S. cerevisiae sgs1 mgt1 strain, hits give high values
# Summary of the method: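 Read-out: growth inhibition vs vehicle controls. Cells: mutant yeast strain deficient in DNA damage repair.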
# [9] = NCI Yeast Anticancer Drug Screen. Data for the CLN2oe strain (AID 163);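 further: 0% = growth of vehicle-only control cultures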; conditions: S. cerevisiae CLN2oe strain, hits give high values
# Summary of the method: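 Growth of a genetically modified yeast strain is measured after compound exposure and compared with cultures given vehicle alone.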
# [10] = NCI Yeast Anticancer Drug Screen. Data for the cln2 rad14 strain (AID 165);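 further: 0% = growth equal to vehicle treated cultures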; conditions: S. cerevisiae cln2 rad14 strain, hits give high values
# Summary of the method: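 Compounds are applied to the cln2 rad14 yeast strain, and growth is then compared with that of vehicle-treated cultures to give inhibition.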
# [11] = NCI Yeast Anticancer Drug Screen. Data for the bub3 strain (AID 167); conditions: S. cerevisiae bub3 mutant strain, hits give high values
# Summary of the method: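 Inhibition values come from growth of compound-treated mutant yeast normalised to vehicle-treated controls.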
# [12] = NCI Yeast Anticancer Drug Screen. Data for the wt2 strain (AID 169);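 further: 0% = growth of vehicle-treated yeast cultures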; conditions: S. cerevisiae wt2 strain growth inhibition, hits give high values
# Summary of the method: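 This strain belongs to a panel of yeast strains with defined genetic alterations in DNA damage repair or cell cycle control. Compounds are applied, and growth inhibition is measured against vehicle-treated cultures.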
# [13] = NCI Yeast Anticancer Drug Screen. Data for the mlh1 strain (AID 171);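 further: 0% = growth of vehicle-treated control cultures of the same strain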; conditions: S. cerevisiae mlh1 strain growth inhibition, hits give high values
# Summary of the method: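 Growth of the mutant yeast strain after compound exposure, expressed as inhibition relative to vehicle-only controls.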
# [14] = NCI Yeast Anticancer Drug Screen. Data for the sgs1 strain (AID 173);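 further: 0% = growth of vehicle-only control cultures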; conditions: S. cerevisiae sgs1 mutant, hits give high values
# Summary of the method: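 Growth of a yeast strain bearing a defined genetic alteration is measured after compound treatment. Inhibition is expressed relative to vehicle-only controls.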
# [15] = NCI Yeast Anticancer Drug Screen. Data for the mlh1 rad18 strain (AID 175); conditions: S. cerevisiae mlh1 rad18 strain growth inhibition, hits give high values
# Summary of the method: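 Read-out is yeast growth inhibition, calculated against vehicle-only controls. The compound was applied to a strain engineered with DNA damage repair alterations.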
# [16] = NCI Yeast Anticancer Drug Screen. Data for the rad18 strain (AID 177); conditions: S. cerevisiae rad18 mutant growth inhibition, hits give high values
# Summary of the method: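 Growth of the mutant yeast strain after compound exposure, normalised to vehicle-only cultures.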
# [17] = at 5.0 µM (retest, dose inferred, filed as 0.5)
# [18] = at 50.0 µM (retest, dose inferred, filed as 5.0)
compound,measurement,setting,value
Clc1ccc(SC(/C=C/NNC2=NC(c3ccccc3)C(c3ccccc3)=NN2)c2ccccc2)cc1 (stereo not drawn),growth inhibition,[1]; at 1.2 µM,0%
same,growth inhibition,[1]; at 3.7 µM,6%
same,growth inhibition,[1]; at 11.0 µM,11%
same,growth inhibition,[1]; at 33.0 µM,19%
same,growth inhibition,[1]; at 100.0 µM,83% (active)
same,growth inhibition,[2]; at 1.2 µM,0%
same,growth inhibition,[2]; at 3.7 µM,-1%
same,growth inhibition,[2]; at 11.0 µM,-2%
same,growth inhibition,[2]; at 33.0 µM,-1%
same,growth inhibition,[2]; at 100.0 µM,51%
same,growth inhibition,[3]; at 1.2 µM,2%
same,growth inhibition,[3]; at 3.7 µM,12%
same,growth inhibition,[3]; at 11.0 µM,7%
same,growth inhibition,[3]; at 33.0 µM,6%
same,growth inhibition,[3]; at 100.0 µM,0%
same,growth inhibition,[4]; at 1.2 µM,-5%
same,growth inhibition,[4]; at 3.7 µM,8%
same,growth inhibition,[4]; at 11.0 µM,-11%
same,growth inhibition,[4]; at 33.0 µM,8%
same,growth inhibition,[4]; at 100.0 µM,85% (active)
same,growth inhibition,[5]; at 1.2 µM,4%
same,growth inhibition,[5]; at 3.7 µM,14%
same,growth inhibition,[5]; [17],48%
same,growth inhibition,[5]; at 11.0 µM,14%
same,growth inhibition,[5]; at 33.0 µM,47%
same,growth inhibition,[5]; [18],48%
same,growth inhibition,[5]; at 50.0 µM,71.3% (active)
same,growth inhibition,[5]; at 100.0 µM,82% (active)
same,growth inhibition,[6]; at 1.2 µM,-1%
same,growth inhibition,[6]; at 3.7 µM,2%
same,growth inhibition,[6]; [17],0%
same,growth inhibition,[6]; at 11.0 µM,2%
same,growth inhibition,[6]; at 33.0 µM,8%
same,growth inhibition,[6]; [18],0%
same,growth inhibition,[6]; at 50.0 µM,18.6%
same,growth inhibition,[6]; at 100.0 µM,85% (active)
same,growth inhibition,[7]; at 1.2 µM,1%
same,growth inhibition,[7]; at 3.7 µM,6%
same,growth inhibition,[7]; at 11.0 µM,2%
same,growth inhibition,[7]; at 33.0 µM,50%
same,growth inhibition,[7]; at 100.0 µM,91% (active)
same,growth inhibition,[8]; [17],31%
same,growth inhibition,[8]; [18],31%
same,growth inhibition,[8]; at 50.0 µM,49.8%
same,growth inhibition,[9]; at 1.2 µM,-9%
same,growth inhibition,[9]; at 3.7 µM,0%
same,growth inhibition,[9]; at 11.0 µM,-4%
same,growth inhibition,[9]; at 33.0 µM,1%
same,growth inhibition,[9]; at 100.0 µM,80% (active)
same,growth inhibition,[10]; [17],7%
same,growth inhibition,[10]; [18],7%
same,growth inhibition,[10]; at 50.0 µM,70% (active)
same,growth inhibition,[11]; at 1.2 µM,-1%
same,growth inhibition,[11]; at 3.7 µM,-1%
same,growth inhibition,[11]; [17],5%
same,growth inhibition,[11]; at 11.0 µM,0%
same,growth inhibition,[11]; at 33.0 µM,37%
same,growth inhibition,[11]; [18],5%
same,growth inhibition,[11]; at 50.0 µM,60.9%
same,growth inhibition,[11]; at 100.0 µM,84% (active)
same,growth inhibition,[12]; at 1.2 µM,0%
same,growth inhibition,[12]; at 3.7 µM,2%
same,growth inhibition,[12]; at 11.0 µM,2%
same,growth inhibition,[12]; at 33.0 µM,29%
same,growth inhibition,[12]; at 100.0 µM,86% (active)
same,growth inhibition,[13]; at 1.2 µM,-3%
same,growth inhibition,[13]; at 3.7 µM,5%
same,growth inhibition,[13]; at 11.0 µM,-4%
same,growth inhibition,[13]; at 33.0 µM,31%
same,growth inhibition,[13]; at 100.0 µM,84% (active)
same,growth inhibition,[14]; at 1.2 µM,1%
same,growth inhibition,[14]; at 3.7 µM,3%
same,growth inhibition,[14]; at 11.0 µM,4%
same,growth inhibition,[14]; at 33.0 µM,33%
same,growth inhibition,[14]; at 100.0 µM,87% (active)
same,growth inhibition,[15]; [17],0%
same,growth inhibition,[15]; [18],0%
same,growth inhibition,[15]; at 50.0 µM,58.4%
same,growth inhibition,[16]; at 1.2 µM,2%
same,growth inhibition,[16]; at 3.7 µM,9%
same,growth inhibition,[16]; at 11.0 µM,23%
same,growth inhibition,[16]; at 33.0 µM,41%
same,growth inhibition,[16]; at 100.0 µM,80% (active)
